Measured values taken from the supplement of paper PMC12636033.
± gives the standard deviation of the averaged measurements. Over roughly 33,000 sequences, “E-score (rank enrichment, -0.5 to 0.5)” has its median near -0.0068; the highest 2% begin near 0.24. The sample holds the highest values, similar sequences and a random draw of the others, so the mix is not that of the screen.

Each sequence was assayed on muMax20 (Max(13-93) K31hArg/K57hArg, M65Nle) (assay: PBM 8-mer E-score (E-score (rank enrichment, -0.5 to 0.5)); higher = stronger preferential binding).
Method: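 Protein binding microarray (universal PBM chip covering all 10-mers in fixed probe flanks) with chemically synthesized human Max(13-93) bHLH-LZ analogs (not full-length Max) bearing noncanonical residues (hArg, Tha, Aib, Nle at 65) and aromatic Cys staples. Read-out per 8-mer (and its reverse complement): E-score (rank-based enrichment, -0.5 to 0.5) and Z-score of median probe intensity.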

Sequence	PBM 8-mer E-score
CCATATCA	0.0749 ± 0.018
AAACATAG	0.126 ± 0.018
GGGGCGAA	0.0451 ± 0.035
CGTCTCGC	-0.117 ± 0.017
AATTGCTC	-0.0189 ± 0.0015
ATGATATA	0.266 ± 0.048
ATATGTGG	0.261 ± 0.098
GCATGTCC	0.00639 ± 0.093
CAAATATA	0.162 ± 0.027
ATAATATG	0.169 ± 0.035
ATACAAAT	0.273 ± 0.038
CTGTTTGA	0.143 ± 0.011
ACCGGAGC	-0.286 ± 0.0054
CTATATGC	0.238 ± 0.043
AAATATTG	0.138 ± 0.0027
CATACTTC	0.181 ± 0.048
CAAACGTC	0.0182 ± 0.068
GTTAGTTA	0.251 ± 0.048
ATCACACA	0.251 ± 0.021
CAGAACTC	-0.171 ± 0.057
CCTCGACA	-0.0844 ± 0.042
GCCACCCC	-0.0921 ± 0.047
ATGTGAAA	0.317 ± 0.057
CTTATTTC	0.24 ± 0.14
ATTCCCGC	-0.0964 ± 0.2

Sequence	PBM 8-mer E-score
ATATATGG	0.258 ± 0.028
ATACGATA	0.244 ± 0.053
CTCAGACA	0.044 ± 0.035
CACCATTA	0.0322 ± 0.16
CAACGAGA	0.0722 ± 0.14
AATTGCCT	0.00671 ± 0.018
ATTCAGCA	0.076 ± 0.071
ATGCAATG	-0.00261 ± 0.02
GGCGTACA	-0.082 ± 0.02
TCACGTGA	0.442 ± 0.044
AATATATA	0.235 ± 0.04
CATGTTGA	0.193 ± 0.044
TAAAACCA	0.131 ± 0.048
ATTTTGAA	0.253 ± 0.084
CCGAGTAA	-0.0803 ± 0.014
ACCTACTG	0.118 ± 0.053
ATTGAGAC	-0.0808 ± 0.13
ACATGTCT	0.183 ± 0.035
CTGTCCTC	-0.0695 ± 0.18
ATACAAAA	0.305 ± 0.0098
CCTTTCAC	0.116 ± 0.056
CATTGACC	0.105 ± 0.047
CCTTATTA	0.28 ± 0.04
AGCGATTG	-0.152 ± 0.033
ATCACCAG	-0.0679 ± 0.034

Sequence	PBM 8-mer E-score
GATGTGTA	0.17 ± 0.024
CGAGCCGA	-0.153 ± 0.036
CAACAAAA	0.0937 ± 0.037
AATCTATA	0.143 ± 0.05
ACCACGTC	0.0772 ± 0.1
CATATGTA	0.257 ± 0.061
CCTGAAAG	0.0218 ± 0.0043
ATTAGGAC	0.0695 ± 0.13
ACATGCAC	0.185 ± 0.034
TGCTTAAA	0.024 ± 0.12
GAACCCAA	-0.136 ± 0.086
ACCTATCA	0.0576 ± 0.061
CCCACGGA	-0.0746 ± 0.039
CAGGCAGA	-0.144 ± 0.036
GTGATGTA	0.2775 ± 0.00062
AACGTGCT	0.0241 ± 0.0069
ATGTGTGA	0.192 ± 0.13
AGCTGGGC	-0.0998 ± 0.075
GGTTAGTA	0.0601 ± 0.091
CTCTATTC	0.00532 ± 0.064
CAAACACA	0.181 ± 0.095
CCCATGCA	0.133 ± 0.01
GTTCCCGA	-0.272 ± 0.029
ACGTGGTA	0.309 ± 0.021
CAATATTC	0.0728 ± 0.011

Sequence	PBM 8-mer E-score
CATATTAG	0.121 ± 0.053
AACACGGT	-0.129 ± 0.055
CTCCGAGC	-0.0246 ± 0.032
CCACTGAC	-0.169 ± 0.032
ACGCACAG	-0.11 ± 0.11
AACGAACG	0.0291 ± 0.073
AATACATG	0.205 ± 0.015
AAAAGATT	0.0851 ± 0.1
ACACCCGG	-0.144 ± 0.016
GGCACAGA	-0.0856 ± 0.03
AGATGTGA	0.11 ± 0.04
CCGGTGAC	-0.252 ± 0.12
ATTTATTA	0.132 ± 0.06
TGAATCCA	0.0507 ± 0.048
TGGGTTAA	0.053 ± 0.046
ATTATATC	0.247 ± 0.031
ACATGTGG	0.335 ± 0.035
GCACTTGA	-0.0604 ± 0.011
AATCACAT	0.242 ± 0.066
CATGTTAC	0.123 ± 0.025
ACATGCTA	0.164 ± 0.071
CTACTTCA	0.00799 ± 0.001
GTTTTCGA	-0.0225 ± 0.1
CTACATTC	0.0325 ± 0.15
ACACGTGC	0.452 ± 0.05

Sequence	PBM 8-mer E-score
TCGAACGA	0.0488 ± 0.053
AATTGCCA	0.0456 ± 0.0012
ATAAAACA	0.31 ± 0.025
AGGCCGGC	-0.211 ± 0.028
ATATTGAA	0.161 ± 0.022
GTGTTGTA	0.164 ± 0.016
ACGAAAAG	0.154 ± 0.00054
ATCGCACA	0.0937 ± 0.045
GGCCTATA	-0.132 ± 0.045
AATATTAG	0.175 ± 0.04
AAAAAGCC	0.166 ± 0.028
GGAACAAA	0.171 ± 0.014
CACAGGCC	-0.118 ± 0.0028
CTCATGTA	0.0357 ± 0.054
CATATATC	0.171 ± 0.05
GAGCCAAC	-0.0474 ± 0.026
AATATGGC	0.24 ± 0.07
CTTCCCTC	0.0647 ± 0.025
AATAAGGG	0.11 ± 0.12
GTAAAGTA	0.284 ± 0.074
AATAAAGG	0.0493 ± 0.095
CGTGCACG	0.283 ± 0.13
AGCACATC	-0.0692 ± 0.013
CGCGGGGA	-0.0158 ± 0.054
ACGTGTGC	0.297 ± 0.087

Sequence	PBM 8-mer E-score
AGTTAGCA	0.0279 ± 0.055
CTATATGA	0.109 ± 0.074
CTCCGGAG	-0.227 ± 0.079
ATGTCACA	0.131 ± 0.002
ACAAGCTG	-0.103 ± 0.091
ATCTTGGC	-0.108 ± 0.011
CACGCGTA	0.248 ± 0.051
ATTATTTC	0.186 ± 0.039
AAATAATC	0.0578 ± 0.046
TCCATTAA	-2.5e-05 ± 0.096
GAGTAACA	0.164 ± 0.033
CCTACAAC	0.13 ± 0.0096
ATTATGTC	0.066 ± 0.23
CTCCCGTA	0.0488 ± 0.069
TCGAGAGA	-0.0503 ± 0.027
AGCATGCA	0.284 ± 0.11
GTATTGAA	0.209 ± 0.047
CATTTATA	0.175 ± 0.032
GCAAGGCA	0.0264 ± 0.067
GACGTTGA	0.0147 ± 0.11
GATGAATA	0.24 ± 0.097
AATTAATT	0.213 ± 0.015
GGGCGTAA	-0.0137 ± 0.039
AACGAATT	0.236 ± 0.0088
AGTTATAT	0.244 ± 0.012

Sequence	PBM 8-mer E-score
CCACAGGG	-0.0979 ± 0.07
GCATGTTA	0.116 ± 0.14
CTGCCTTC	-0.136 ± 0.047
CGCGTGAG	0.122 ± 0.034
TATAATAA	0.315 ± 0.015
ACAGAGCC	-0.0681 ± 0.01
CACCGCTG	-0.316 ± 0.09
ATACTACA	0.222 ± 0.078
ATCACACG	0.157 ± 0.065
CTGATATA	0.0184 ± 0.051
AATGAAAA	0.13 ± 0.0019
ACTAGATC	-0.0146 ± 0.044
AAAACCTA	0.269 ± 0.0045
GTCAGGAA	-0.0169 ± 0.068
ATGCCCAG	-0.219 ± 0.063
CAAAGCTG	0.0952 ± 0.083
TATTATCA	0.161 ± 0.013
ATAATGAC	0.122 ± 0.01
TACATAGA	0.163 ± 0.051
AATTAATG	0.139 ± 0.05
GTAATAAA	0.154 ± 0.041
GTGTATTA	0.277 ± 0.0053
